Bioassay records deposited in PubChem by several laboratories.
PfM18AAP inh – PfM18AAP enzyme inhibition. recombinant PfM18AAP, H-Glu-NHMec fluorogenic cleavage. inhibition, % at 7.35 µM. hit rate 1.2% among 290,000;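 active means inhibition above the campaign mean inhibition over all tested compounds plus 3 SD, cut at about 28% in these data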;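 further: 0% = plate median of test compound wells and 100% = 2 mM ZnCl2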
H9c2 protect – myocardial damage modulation in H9c2 cells; H9c2 cardiomyocytes, H2O2 injury protection, ATPLite, 2 h; protection from H2O2 cell death, % at 20 µM; hit rate 0.63% among 360,000;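 active means compounds giving at least 50% protection of heart cells from peroxide-induced death in the single-dose screen, raw or plate-pattern-corrected value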;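 further: 0% = DMSO wells with peroxide and 100% = DMSO wells without peroxide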
PfGluPho inh – PfG6PD (Plasmodium falciparum) enzyme inhibition | PfGluPho enzyme, NADPH resazurin-diaphorase fluorescence | inhibition, % at 20 µM | hit rate 0.78% among 350,000;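 active means inhibition reaching at least a set limit at 20 µM in the primary screen, cut at about 59% in these data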;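 further: 0% = DMSO wells with substrate and 100% = DMSO wells lacking glucose-6-phosphate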
ALR H2O2 inh – blocks human ALR sulfhydryl oxidase activity; P55789; purified ALR, DTT oxidation, H2O2 HRP-luminol luminescence; inhibition, % (no concentration beside the values); hit rate 3.8% among 290,000;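 active means mean replicate inhibition above about 79%, with every replicate also reaching it, limit read from the data; inconclusive means only one of the two criteria met; inactive means mean below limit and not every replicate reaching it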
PHOSPHO1 block – PHOSPHO1 (human) inhibition | inhibition, % at 13.3 µM | hit rate 1.1% among 290,000 | recombinant PHOSPHO1, absorbance phosphatase assay | Q8TCT1; in the data active means inhibition above about 60%
Target sequence (Q8TCT1 whole entry, looked up): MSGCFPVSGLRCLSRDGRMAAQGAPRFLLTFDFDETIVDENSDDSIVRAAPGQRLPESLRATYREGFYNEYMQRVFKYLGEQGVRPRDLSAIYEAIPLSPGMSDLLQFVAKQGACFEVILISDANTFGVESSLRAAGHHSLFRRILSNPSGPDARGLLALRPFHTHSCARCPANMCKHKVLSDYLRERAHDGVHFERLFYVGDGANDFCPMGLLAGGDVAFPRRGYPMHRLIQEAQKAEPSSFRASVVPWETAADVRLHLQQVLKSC
* hit, by the source's call. Only some compounds are listed: those with a hit (about 5.6% of all), similar ones and a draw of the others.

O=C(CCCSc1nc2sc3c(c2c(=O)[nH]1)CCC3)NCCO was read as PfM18AAP inh 2, H9c2 protect 88*, PfGluPho inh 11, ALR H2O2 inh -2 and PHOSPHO1 block 5.
Brc1cccc(-c2nnc3sc(CNCc4ccco4)cn23)c1 was read as PfM18AAP inh 1, H9c2 protect -2, PfGluPho inh -8 and PHOSPHO1 block 83*.
Screening COc1ccc(S(=O)(=O)Nc2cc3c4c(c2)C(C)C(=O)N4CCC3)cc1OC (stereo not given) returned H9c2 protect 0, PfGluPho inh 10 and ALR H2O2 inh -41.
COc1cc(/C=C/c2sc3ccccc3[n+]2CCCS(=O)(=O)[O-])ccc1O was read as PfM18AAP inh 27, H9c2 protect -10, PfGluPho inh 39, ALR H2O2 inh 99* and PHOSPHO1 block 47.
Cc1nc2ccc(S(=O)(=O)NC(C(=O)NC3CCCC3)C(C)C)cc2s1 (stereo not given) was read as PfM18AAP inh 0, H9c2 protect 14, PfGluPho inh -1, ALR H2O2 inh 96* and PHOSPHO1 block 5.
Screening Cc1nn(C)cc1CN(C)C(=O)c1cc(COc2ccc(F)cc2F)on1 returned PfM18AAP inh -22, H9c2 protect -4, PfGluPho inh 1, ALR H2O2 inh 0 and PHOSPHO1 block 64*.
Screening CC(NC(=O)CN(c1cccc(C(F)(F)F)c1)S(C)(=O)=O)c1ccccc1 (stereo not given) returned PfM18AAP inh 0, H9c2 protect 0, PfGluPho inh 1 and PHOSPHO1 block -6.
Screening CC(=O)Nc1ccc(S(=O)(=O)NC(CSc2ccc(C(=O)O)cc2[N+](=O)[O-])C(=O)O)cc1 (stereo not given) returned PfM18AAP inh -2, H9c2 protect 7, PfGluPho inh 6, ALR H2O2 inh -15 and PHOSPHO1 block 34.
C=CCN(c1ccc(C(=O)NCCCn2ccnc2)cc1)S(C)(=O)=O was read as PfM18AAP inh 5, H9c2 protect 0 and PfGluPho inh -8.
COC(=O)c1c(C)[nH]c(O)c1C=Nc1ccc(Oc2ccccc2)cc1 was read as PfM18AAP inh 1, H9c2 protect 84*, PfGluPho inh 5, ALR H2O2 inh 49 and PHOSPHO1 block 40.
COc1cccc(/C=N/n2c(C3CCCCC3)n[nH]c2=S)c1O was read as PfM18AAP inh 16, H9c2 protect 0, PfGluPho inh 26, ALR H2O2 inh 92* and PHOSPHO1 block 10.
`O=C(NC(=S)Nc1cccc(O)c1)C1CCCCC1` gave H9c2 protect -1, PfGluPho inh -9 and ALR H2O2 inh 41.
Screening CCN(c1ccccc1)C1(O)C(=O)c2ccccc2C1=O returned PfM18AAP inh 11, H9c2 protect 2, PfGluPho inh 5, ALR H2O2 inh 95* and PHOSPHO1 block -4.
Screening CC(=O)N1CCN(c2ccc(NC(=O)c3ccco3)cc2)CC1 returned PfM18AAP inh 3, H9c2 protect -4, PfGluPho inh -2, ALR H2O2 inh 26 and PHOSPHO1 block 35.
Cc1ccc(F)cc1C(=O)N1CCCC(c2cc(C(=O)Nc3ccccc3Cl)no2)C1 (stereo not given) was read as H9c2 protect -8.
`COc1ccc(S(=O)(=O)N2CCN(CC(=O)NC(Cc3ccccc3)C(C)=O)CC2)cc1` (stereo not given) gave H9c2 protect 0, PfGluPho inh -7 and ALR H2O2 inh -7.
Screening Cc1nc2ccc(NC(=O)C3(C)CCCN(C(C)C)C3)cc2o1 (stereo not given) returned H9c2 protect 3.
For Cc1ccc(SCc2noc(C(=O)NC(C)C)c2C(=O)O)cc1C the results were PfM18AAP inh 0, H9c2 protect -2, PfGluPho inh 6, ALR H2O2 inh 96* and PHOSPHO1 block 37.
Screening CC(c1ccco1)N(C(=O)c1ccc(C(F)(F)F)cc1)c1ccccn1 (stereo not given) returned PfM18AAP inh 7, H9c2 protect -1, PfGluPho inh 4, ALR H2O2 inh 2 and PHOSPHO1 block 40.
`O=C1CSC(=S)N1/N=C/c1ccc(C(F)(F)F)cc1` gave PfM18AAP inh 31*, H9c2 protect -2, PfGluPho inh 6 and PHOSPHO1 block 27.
Screening CCN(C(=S)NC(=O)CCc1ccccc1)c1ccccc1 returned PfM18AAP inh -7, H9c2 protect 2, PfGluPho inh 16, ALR H2O2 inh 77* and PHOSPHO1 block 7.
